Assay outcomes (PubChem BioAssay)
Sampled rows, rich in hits. Any-hit rate of the full collection: about 7.9%.
FMDV inh – High Throughput Screening for Foot and Mouth Disease Virus Antivirals; FMDV antiviral cell-based qHTS; Potency, µM (doses to about 57.9 µM), for the others: at the top dose activity change, negative = inhibition, hits mostly inhibitors; actives 1.2% (n = 410,000); AID 1159524, 2015; calls by dose curve; tested in HEK293T cells; further: read-out not given here; potency means the concentration at half of the fitted maximal effect; nearly all actives have a fitted effect of over 45% in size
HCV inh – qHTS Assay for Inhibitors of Hepatitis C Virus (HCV). Huh7.5.1 HCVcc-Cre infection, luciferase reporter, 44 h. Potency, µM (titrated, usually from 41.8 µM), for the others: at the highest dose activity change, negative = inhibition, hits mostly inhibitors. actives 3.4% (n = 340,000). AID 651820, 2012; active means well fitted inhibition curve with a large enough effect; inconclusive means small, poorly fitted or top-dose-only effect, or another doubt; inactive means no such curve, though single readings can be large or run the other way; further: potency means the concentration at half of the fitted maximal effect
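After 44 h co-culture of compound, cells and HCVcc-Cre (~0.5 moi), substrate is added for 15 min at room temperature and luciferase measured over 15 sec. Cells were seeded at 1,000/well and pre-cultured 4 h.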
MARV entry inh – qHTS for inhibitors of binding or entry into cells for Marburg Virus; Marburg virus pseudotyped entry inhibition, cell reporter; Potency, µM (top dose mostly 37.8 µM), for inactives: top-dose activity change, negative = inhibition, hits mostly inhibitors; actives 1.8% (n = 300,000); calls by dose curve; tested in HEK293 cells; further: potency means the concentration at half of the fitted maximal effect
LASV entry inh – qHTS for Inhibitors of binding or entry into cells for Lassa Virus; Potency, µM (doses to about 37.9 µM), for the others: at the highest dose activity change, negative = inhibition, usual class: inhibitors; actives 1.2% (n = 300,000); Lassa virus pseudotype entry inhibition, cell reporter; calls by dose curve; tested in HEK293 cells; further: potency means the concentration at half of the fitted maximal effect; nearly all actives have a fitted effect of over 50% in size
HCMV inh – qHTS Assay for inhibitors of the human cytomegalovirus (HCMV) | HFF cells, HCMV-luciferase reporter, 72 h; hits give low values | AID 1259415, 2018 | activity change, negative = inhibition, % at 57.5 µM | actives 4.5% (n = 410,000); in the data active means activity change below about -60%; inconclusive means no clear call, values can overlap the other calls; inactive means above about -39%
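Two-dose cell screen: HFF monolayers treated with compounds and infected with luciferase-expressing HCMV at 1 PFU/cell, 72 h at 37C, then lysed for luciferase measurement.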
* hit, by the source's call; ! = not active in a repeat; [ ] = remark or other dose. On the % scale 0 is the no-effect control and ±100 the full control effect.

`Cc1ccc(-n2ncc(C(=O)NCCCN3CCCCC3)c2C2CCN(C(=O)OC(C)(C)C)CC2)c(C)c1` gave FMDV inh -21%, LASV entry inh -27%[46.1 µM] and HCMV inh -14.
Cc1c(C(=O)NN)nn(-c2ccc(Cl)cc2)c(=O)c1C#N was read as FMDV inh 13µM*, HCV inh 14µM*, MARV entry inh inconclusive, LASV entry inh -23% and HCMV inh -36.
`COc1ccc(-c2noc(CCC(=O)NCC3CCCO3)n2)cc1` (stereo unspecified) gave FMDV inh -14%, HCV inh -24%, MARV entry inh -24%, LASV entry inh 11% and HCMV inh 52.
COC(=O)CCSc1cc(NCCOC(C)=O)c([N+](=O)[O-])c2nonc12 was read as FMDV inh 35µM*, HCV inh inconclusive, MARV entry inh inconclusive, LASV entry inh 2% and HCMV inh 18.
Screening O=c1c(O)c(-c2ccc(O)cc2)oc2cc(O)cc(O)c12 returned FMDV inh 51% and HCV inh 6.3µM*.
Screening CC(C)c1ccc(C(=O)NCCCN2CCOCC2)cc1 returned FMDV inh 32%, HCV inh 1% and HCMV inh -15.
`CCOC(=O)c1c(NC(=O)CS(=O)(=O)c2cn(CC)c3ccccc23)sc2c1CCCCC2` gave FMDV inh -3%, HCV inh inconclusive, MARV entry inh -16%, LASV entry inh inconclusive and HCMV inh -71*.
For CN1/C(=C\C(=O)CN2C(=O)NC3(CCCCCC3)C2=O)C(C)(C)c2ccccc21 the results were FMDV inh 20µM*, HCV inh inconclusive, MARV entry inh inconclusive, LASV entry inh inconclusive and HCMV inh inconclusive.
`COc1cc2c(cc1NC(=O)COCC(=O)O)oc1ccccc12` gave FMDV inh -5%, HCV inh 2%, MARV entry inh 2%[46.1 µM], LASV entry inh 24%[46.1 µM] and HCMV inh inconclusive.
For CC(=NNC(=S)N1CCCC1)c1ccccn1 the results were FMDV inh 14% and HCMV inh -99*.
Screening O=C(NCc1ccncc1)c1nc(-c2cccs2)no1 returned FMDV inh 0%, HCV inh 3%, MARV entry inh inconclusive, LASV entry inh 10% and HCMV inh 12.
Screening CNC(=O)C(=O)NCCN1CCN(C(=O)c2ccc([N+](=O)[O-])cc2)CC1 returned FMDV inh -9%, HCV inh 13%, MARV entry inh -6%[46.1 µM], LASV entry inh -17% and HCMV inh 33.
For O=C(CSc1nc2ccccc2[nH]1)Nc1ccccc1F the results were HCV inh 10%, MARV entry inh 5%, LASV entry inh -5% and HCMV inh -100*.
For Cc1ccc2c(c1C)-c1c(ccc(C)c1C)C(=O)C2=O the results were FMDV inh 28µM*, HCV inh 11µM*, MARV entry inh inconclusive, LASV entry inh inconclusive and HCMV inh -96*.
For COc1ccc2cc(CNc3ccc(OC)c(OC)c3)c(=O)n(CC(=O)Nc3ccc(C)cc3)c2c1 the results were FMDV inh -17%, LASV entry inh 0%[46.1 µM] and HCMV inh -19.
Screening Cc1cccc(C(=O)N[C@H](C(=O)Nc2nc3ccccc3[nH]2)C(C)C)c1 returned FMDV inh -25%, HCV inh -24% and HCMV inh -81*.
CCCC(=O)NC(NC(=S)Nc1ccc(S(N)(=O)=O)cc1)C(Cl)(Cl)Cl (stereo unspecified) was read as FMDV inh -10%, HCV inh 6%, MARV entry inh 4%, LASV entry inh 5% and HCMV inh 0.
COc1ccc(OC)c(-c2csc(NC(=O)CSc3ccc([N+](=O)[O-])cc3)n2)c1 was read as FMDV inh inconclusive, HCV inh 10µM*, MARV entry inh inconclusive, LASV entry inh inconclusive and HCMV inh -32.
C/C=C(/C)C(=O)OC1c2c(ccc3ccc(=O)oc23)OC(C)(C)C1OC(=O)/C(C)=C\C (stereo unspecified) was read as FMDV inh 28µM*, HCV inh -49% and HCMV inh -23.
`CCOc1ccc(N(CC)S(=O)(=O)N2CCCC(C(=O)Nc3ccc(OC)c(OC)c3)C2)cc1` (stereo unspecified) gave FMDV inh inconclusive, LASV entry inh -29%[46.1 µM] and HCMV inh -4.
Screening Cc1cc(C)cc(OCC(=O)OCC(=O)N2CCc3ccccc32)c1 returned FMDV inh -2%, HCV inh 13%, MARV entry inh 3%, LASV entry inh -6% and HCMV inh -7.
For C=CCNCC(=O)N1N=C(c2ccc3ccccc3c2)CC1c1ccc(OC)cc1 (stereo unspecified) the results were FMDV inh -22%, HCV inh inconclusive, MARV entry inh 8.9µM*, LASV entry inh 0% and HCMV inh -31.
COc1cc(CNCCN2CCOCC2)ccc1OCc1ccc(Cl)cc1Cl was read as FMDV inh -20%, HCV inh inconclusive, MARV entry inh inconclusive, LASV entry inh inconclusive and HCMV inh -85*.
Screening OCc1cn(-c2ccccc2)nc1-c1ccc2c(c1)OCCO2 returned FMDV inh -19%, HCV inh 11µM*, MARV entry inh inconclusive, LASV entry inh inconclusive and HCMV inh 81.
For COc1ccc(C(CNC(=O)c2cccc(NS(=O)(=O)c3ccccc3)c2)N2CCCC2)cc1 (stereo unspecified) the results were FMDV inh -5%, HCV inh -22% and HCMV inh 58.
For O=Nc1ccc(O)c2ncccc12 the results were FMDV inh inconclusive, HCV inh inconclusive and HCMV inh -98*.
C#Cc1ccc(CN2CCC(C(=O)Nc3ccc(Oc4ccccc4)nc3)CC2)cc1 was read as FMDV inh inconclusive, HCV inh 4.5µM* and HCMV inh active.
CCCN(CCC)CCNC(=O)C1CCCN(S(=O)(=O)c2ccc3c(c2)oc(=O)n3C)C1 (stereo unspecified) was read as FMDV inh 18%, MARV entry inh -4%, LASV entry inh 31%[14.3 µM] and HCMV inh 31.
CCOC(=O)c1c(C)oc2ncnc(N3CCN(c4ccccc4F)CC3)c12 was read as FMDV inh 32µM*, LASV entry inh inconclusive and HCMV inh -15.
`O=S(=O)(c1ccc(Cl)nc1)N1CCCC1` gave FMDV inh 9%, HCV inh 12% and HCMV inh 4.
